Hits are enriched below; roughly 1.6% of the tested compounds scored in any of these assays.
HTR5A ag – HTR5A agonists in luminescence cell assay, primary screen, counter-screen for OPRM1-OPRD1 heterodimer agonist project, full-deck HTS; cell-based; activation, % at 9.3 µM; AID 504692, 2011; 340,000 tested, 0.61% active; in the data active = activation mostly above about 9.5%, no sharp cut-off; inactive = mostly below about 7.6%;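 note: 0% = cells with vehicle only and 100% = reference agonist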
Target sequence (P47898 whole entry, looked up): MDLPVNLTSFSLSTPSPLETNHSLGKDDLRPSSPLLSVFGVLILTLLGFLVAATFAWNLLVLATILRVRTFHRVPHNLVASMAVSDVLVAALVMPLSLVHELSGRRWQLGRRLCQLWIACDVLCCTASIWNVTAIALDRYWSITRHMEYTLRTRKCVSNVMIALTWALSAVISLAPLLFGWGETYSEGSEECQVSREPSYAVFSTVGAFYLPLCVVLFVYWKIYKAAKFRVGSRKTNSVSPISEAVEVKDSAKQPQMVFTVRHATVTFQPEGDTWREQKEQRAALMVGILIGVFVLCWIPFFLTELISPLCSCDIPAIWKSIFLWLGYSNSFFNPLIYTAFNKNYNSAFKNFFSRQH
MOR-DOR ag – agonists of OPRM1-OPRD1 heterodimerization, primary screen, cell-based, luminescence. cells. AID 504326, 2011. 340,000 tested, 0.3% active. Mu-type opioid receptor (Homo sapiens) + Delta-type opioid receptor (Homo sapiens), …. activation, % at 9.3 µM;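 note: 0% = vehicle-treated cells and 100% = reference agonist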
OPRM1-OPRD1 inv – inverse agonists of MOR-DOR heterodimerization, primary screen, cell-based, luminescence | 340,000 tested, 0.21% active | cell-based MOR-DOR heterodimer luminescence, inverse agonism | Mu-type opioid receptor (Homo sapiens) + Delta-type opioid receptor (Homo sapiens), … | inhibition, % at 9.3 µM | AID 504357, 2011; in the data active = inhibition above about 22%, passing the limit was not always enough;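 note: 0% = cells with DMSO and 100% = wells without cells with DMSO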
NALP1 yeast inh – NALP1 inflammasome inhibitors in reconstituted yeast, colorimetric, S. cerevisiae, triplicate retest; S. cerevisiae NALP1/ASC/caspase-1 growth, X-gal OD620, 72 h; inhibition, % at 10 µM; 280,000 tested, 0.61% active; in the data active = inhibition mostly above about 24%, no sharp cut-off; inactive = mostly below about 32%
HTR5A inv ctr – HTR5A inverse agonists in luminescence cell assay, primary screen, counter-screen for OPRM1-OPRD1 heterodimer inverse agonist project, full-deck HTS. 5-hydroxytryptamine receptor 5A (Homo sapiens), P47898. HTR5A cell line, inverse agonism. inhibition, % at 9.3 µM. 340,000 tested, 0.083% active. AID 504634, 2011; in the data active = inhibition mostly above about 23%, no sharp cut-off; inactive = mostly below about 18%;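 note: 0% = cells with DMSO and 100% = no-cell wells with DMSO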
PolyA inh – polyadenylation inhibitors in yeast reporter cells, primary screen, luminescence, S. cerevisiae. S. cerevisiae SKY197-pL101 polyadenylation reporter, beta-gal luminescence; efflux-impaired pdr1/pdr3 knockout yeast; score 100 = 6 SD above DMSO. activity score, % at 12 µM. 300,000 tested, 0.02% active. AID 1875, 2009;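 active = lowest replicate activity score at least 50, where 100 means six control SD above control mean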;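 note: yeast exposed to compound for 9 h at 30 °C; higher score means more reporter readthrough which indicates perturbed polyadenylation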
OPRM1-D1 ag cf – agonists of MOR-DOR heterodimerization, confirmation, cell-based, luminescence | shares compounds with MOR-DOR ag | cells, luminescence complementation | activation, % at 9.3 µM | 830 tested, 45% active;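 note: 0% = vehicle-treated cells and 100% = reference agonist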
HTR5A ag ctr2 – HTR5A agonists in cells, counter-screen for OPRM1-OPRD1 heterodimer agonist project, cell-based, luminescence. HTR5A agonist counterscreen. AID 504905, 2011. activation, % at 9.3 µM. 830 tested, 8% active. shares compounds with MOR-DOR ag; in the data active = activation above about 17%;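 note: 0% = vehicle-treated cells and 100% = reference agonist response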
* marks the source's active call; other numbers are inactive results; i = inactive; . = no result shown. Cut-off read from the data, not from the text of the source, unless noted: active = activation above about 18%; inactive = the rest.

SMILES	HTR5A ag	MOR-DOR ag	OPRM1-OPRD1 inv	NALP1 yeast inh	HTR5A inv ctr	PolyA inh	OPRM1-D1 ag cf	HTR5A ag ctr2
COC(=O)c1ccc(C)c(NC(=O)c2ccc(CN3CCc4ccccc4C3)cc2)c1	3.1	-3.1	15.0	10.4	-11.4	16.5	.	.
Nc1nc(SCC(=O)Nc2ccccc2)nc2nc3c(cc12)CCCC3	9.0	35.4*	-193.8	17.3	-51.7	13.5	6.6	4.6
COC(=O)c1ccccc1NC(=O)COC(=O)/C=C/c1ccco1	-1.5	21.4*	-97.1	-20.3	9.3	-10.3	5.7	2.0
O=C(CN(C1CCCCC1)S(=O)(=O)c1ccccc1)NCC1CCCO1 (stereo unspecified)	7.3	-0.7	4.3	8.3	-20.8	-4.9	.	.
O=C(Nc1cc(Sc2ccccn2)cc([N+](=O)[O-])c1)c1ccc([N+](=O)[O-])cc1	14.3*	32.2*	-147.0	5.9	-13.2	.	1.0	35.4*
CCOC(=O)c1c(-c2ccccc2)nc2c(C)cccn12	-2.2	-0.5	2.3	4.3	6.7	11.3	.	.
COC(=O)[C@@H](NCc1ccc(OC)c(B(O)O)c1)C(C)C	-1.7	0.0	-0.2	.	5.9	.	.	.
Cc1cc(Cl)ccc1OCCCC(=O)N/N=C/c1cccc([N+](=O)[O-])c1	5.4	21.3*	-110.1	.	-8.8	16.4	2.0	-7.3
Cc1ccc(C2=NOC(C)(c3nnc(-c4ccc(Cl)cc4)o3)C2)cc1 (stereo unspecified)	-1.5	-0.9	4.9	.	-2.4	-3.8	.	.
O=C(NCc1cccnc1)C1CCN(S(=O)(=O)c2cc(Cl)ccc2Cl)CC1	-2.2	1.5	-10.3	28.9	-5.7	8.0	.	.
COc1ccc(C(CNC(=O)c2cccc(S(=O)(=O)NCc3ccccc3)c2)N(C)C)cc1 (stereo unspecified)	-2.2	20.1*	-104.3	5.0	12.0	19.8	15.5	0.4
CCn1c(-c2ccccc2)c[nH]c1=S	-0.4	-0.1	0.3	-5.6	-4.0	-4.5	.	.
CCOC(=O)C1(Cc2ccc(Cl)cc2)CCN(Cc2cn(CC)nc2C)CC1	6.2	20.6*	-102.5	6.3	-18.5	0.0	11.1	-0.4
COc1ccc(Oc2ccc(C(F)(F)F)cc2N)cc1	-0.5	18.3*	-89.5	4.8	-15.6	6.2	7.5	0.0
CN=c1scc(-c2ccccc2F)n1/N=C/c1ccc(O)c(O)c1O	1.8	18.3*	-86.6	19.2	-4.5	7.8	0.6	0.8
Cn1c(SCC(=O)NC(C)(C)C)nnc1-c1cnccn1	4.3	-1.6	8.4	24.7	-15.3	4.1	.	.
COc1ccc(-c2csc(NC(C)=O)n2)cc1OC	-2.0	-1.8	9.9	14.6	-19.4	-2.8	.	.
CCSc1nc2c(c(=O)[nH]c(=O)n2C)n1CC(O)COc1ccccc1 (stereo unspecified)	-2.7	0.5	-2.7	-5.8	-8.4	3.7	.	.
Cc1nc(NC2=NCN(Cc3cccnc3)CN2)nc2ccccc12	-1.3	-1.2	6.3	-21.1	-21.5	.	.	.
COC(=O)c1cccc(NS(=O)(=O)c2ccc(OC)c(C(=O)N3CCOCC3)c2)c1C	4.0	-0.1	0.6	23.9	-11.3	-9.2	.	.
COc1ccc(C(CNC(=O)c2ccc3c(c2)OCCO3)N(C)C)cc1 (stereo unspecified)	-1.9	131.9*	i	7.9	5.8	-3.9	147.8*	0.9
Cc1ccc(NC(=O)CSc2nc(N)c3cc4c(nc3n2)CCCC4)cc1	2.1	29.1*	-155.8	32.2	-21.5	-15.3	28.2*	0.8
S=C(N/N=C/c1ccccc1Cl)Nc1cccc(Cl)c1Cl	4.7	-1.3	6.8	.	-9.1	-14.8	.	.
CCC1(c2ccc(C)cc2)NC(=O)N(C(C)C(=O)Nc2ccc(N3CCOCC3)cc2)C1=O (stereo unspecified)	0.8	8.4	-31.5	.	-21.3	.	.	.
CN1CCN(c2ccc(NC(=O)c3ccc(-c4ccccc4F)o3)cc2)CC1	3.7	158.2*	i	.	-37.8	.	248.6*	6.8
SMILES	HTR5A ag	MOR-DOR ag	OPRM1-OPRD1 inv	NALP1 yeast inh	HTR5A inv ctr	PolyA inh	OPRM1-D1 ag cf	HTR5A ag ctr2
Cc1cc(N2CCN(C)CC2)ccc1NC(=O)c1ccc(-c2ccc(Cl)cc2)o1	2.0	26.2*	-136.0	.	-4.9	-11.3	44.5*	0.6
C=CCn1c(-c2cccs2)nc2nc3ccccc3nc21	4.6	-2.3	13.2	6.0	-12.8	-5.5	.	.
COc1ccc(C(=O)Nc2ccccc2[N+](=O)[O-])cc1S(=O)(=O)N1CCOCC1	-3.6	-3.8	12.5	1.4	10.0	14.3	.	.
COc1cc(C(=O)NCC2CCCO2)ccc1OCc1ccccc1Cl (stereo unspecified)	3.4	-1.6	8.6	16.7	-29.0	27.8	.	.
CC(OC(=O)C1CCN(S(=O)(=O)c2ccc(Cl)cc2)CC1)C(=O)NC1CCCCC1C (stereo unspecified)	-0.1	-1.4	7.4	16.3	25.9	-6.6	.	.
CNC(=O)CSc1nnc(-c2ccccc2F)n1CCc1ccccc1	-2.9	-3.3	16.5	-1.0	8.5	8.9	.	.
CCOC(=O)C1(CCCc2ccccc2)CCN(Cc2cnn(C)c2)CC1	-3.4	98.5*	i	-2.6	9.5	-17.7	114.5*	-1.8
CCOC(=O)C1(CCOc2ccccc2)CCN(Cc2ccc(CO)o2)CC1	-2.0	2.7	-19.5	6.5	5.8	11.0	.	.
CCOC(=O)C1(Cc2cccc(F)c2)CCN(Cc2cnn(CC)c2)CC1	0.9	67.8*	-331.9	5.6	-15.8	-10.1	-3.1	-8.9
CCOc1ccc(S(=O)(=O)N2CC(=O)Nc3ccccc32)cc1	-0.7	-0.9	4.3	12.5	2.4	1.0	.	.
CCn1nc(C)c(CNC(=O)C2CCC(=O)N(Cc3ccc(Cl)cc3)C2)c1C (stereo unspecified)	-0.6	-3.5	24.1	-3.2	-2.1	4.0	.	.
Cc1cc(C)nc(NS(=O)(=O)c2ccc(NC(=O)c3snnc3C)cc2)n1	1.0	-2.2	11.0	1.1	-11.5	5.0	.	.
COc1ccc2cc(C)c(SCC(=O)Nc3cc(C)on3)nc2c1	0.5	18.4*	-109.8	8.2	-1.1	-2.9	9.9	4.3

Bioassay records: PubChem BioAssay, several laboratories
